Measured values published in PubChem BioAssay (NCI).
About 83,000 compounds went through this panel and 20% of them were active in at least one assay; those are over-represented in the sample as a whole.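 How to read the values: 0–100, growth inhibition (40 = 60% inhibited); 0, no net growth; -100 to 0, cell death (-40 = 40% of starting cells died; -100 = all dead).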 Calls of active or inactive are those of the source. How the source made its calls: active means growth percent below 10; inactive means the rest.

Columns and labels:
Test in all cases: NCI-60 one-dose screen, 48 h (100 = growth as untreated, 0 = no growth, -100 = all killed)
Settings in all cases: 10 µM unless noted
SK-MEL-2 melanoma = test system: SK-MEL-2 melanoma
EKVX NSCLC = test system: EKVX NSCLC
SN12C renal = test system: SN12C renal
UO-31 renal = test system: UO-31 renal
TK-10 renal = test system: TK-10 renal
ACHN renal = test system: ACHN renal
CAKI-1 renal = test system: CAKI-1 renal
A498 renal = test system: A498 renal
CCRF-CEM leukemia = test system: CCRF-CEM leukemia

Measured: growth

CNC(=O)c1cc(Oc2cccc3nc(Nc4ccc(F)c(Cl)c4)ccc23)ccn1
inactive: SK-MEL-2 melanoma 90.8% | EKVX NSCLC 69.5% | SN12C renal 60.4% | UO-31 renal 68.7% | TK-10 renal 52.9% | ACHN renal 75.3% | CAKI-1 renal 97% | A498 renal 60.4% | CCRF-CEM leukemia 60.3%

N#Cc1nc2c(S(=O)(=O)c3ccc(Cl)cc3)c(N)n(Nc3cccc(Cl)c3)c2nc1C#N
inactive: SK-MEL-2 melanoma 121% | EKVX NSCLC 33.3% | SN12C renal 56.8% | UO-31 renal 63% | TK-10 renal 36.3% | ACHN renal 67.7% | CAKI-1 renal 88.5% | A498 renal 49.2%

Nc1cc2c3c(cccc3c1)C(=O)N(CCN1CCCC1)C2=O
inactive: SK-MEL-2 melanoma 60.2% | EKVX NSCLC 73% | SN12C renal 31.9% | UO-31 renal 13.5% | TK-10 renal 105% | CCRF-CEM leukemia 28.7%
active: ACHN renal 4.18% | CAKI-1 renal 7.81% | A498 renal 0.673%

COc1ccc(NC(=O)c2nc(-c3cc(OC)c(OC)c(OC)c3)n(-c3cccc4ccccc34)n2)cc1OC
active: UO-31 renal 6.34%
inactive: SK-MEL-2 melanoma 43.7% | EKVX NSCLC 44.6% | SN12C renal 52.9% | TK-10 renal 44.8% | ACHN renal 30.6% | CAKI-1 renal 20.1% | A498 renal 42.6%

C[n+]1cccc(CC(=O)NO)c1
inactive: SK-MEL-2 melanoma 100% | EKVX NSCLC 102% | SN12C renal 94.7% | UO-31 renal 97.3% | TK-10 renal 94.8% | ACHN renal 98.4% | CAKI-1 renal 104% | A498 renal 115%

CN(C)c1ccc(-c2ccc3[nH]c(=O)nc(-c4ccccc4)c3c2)cn1
inactive: SK-MEL-2 melanoma 22.8% | EKVX NSCLC 58.5% | SN12C renal 50.7% | UO-31 renal 53% | TK-10 renal 82.8% | ACHN renal 47.9% | CAKI-1 renal 49.6% | A498 renal 52.3%

COC(=O)CCC1=C(C)C2=NC1=CC1=NC(=CC3=NC(=Cc4[nH]c(/c(=C(/C)O)c4C)=C2)C(C(C)=O)=C3C)C(C)=C1CCC(=O)OC
inactive: SK-MEL-2 melanoma 102% | EKVX NSCLC 99.7% | SN12C renal 97.8% | UO-31 renal 100% | TK-10 renal 123% | ACHN renal 103% | CAKI-1 renal 98.8% | A498 renal 90.1% | CCRF-CEM leukemia 101%

NC(=O)c1ccc[n+](Cc2ccc(Cl)cc2Cl)c1
inactive: SK-MEL-2 melanoma 95.7% | EKVX NSCLC 107% | SN12C renal 101% | UO-31 renal 99.8% | TK-10 renal 88.4% | ACHN renal 109% | CAKI-1 renal 107% | A498 renal 99.8% | CCRF-CEM leukemia 97.4%

CN(C)CC1C(=O)O[C@H]2[C@H]1CC/C(COC(=O)c1cc3ccccc3[nH]1)=C\CC[C@@]1(C)O[C@@H]21 (some centres not stated)
active: SK-MEL-2 melanoma -55% | EKVX NSCLC -27.4% | SN12C renal -22.1% | UO-31 renal -92.7% | TK-10 renal -89.2% | ACHN renal -82.4% | CAKI-1 renal -14.4% | A498 renal 5.21% | CCRF-CEM leukemia 1.08%

Cc1cc(NCc2cc(Nc3ccnc4cc(Cl)ccc34)ccc2F)nc(N2CCN(C)CC2)n1
inactive: EKVX NSCLC 31% | SN12C renal 36.8% | CAKI-1 renal 61.8%
active: SK-MEL-2 melanoma -70.7% | UO-31 renal -8.37% | TK-10 renal -16% | ACHN renal 5.12% | A498 renal -26.8% | CCRF-CEM leukemia -13.5%

O=[N+]([O-])c1ccc(OCCO)cc1
inactive: SK-MEL-2 melanoma 105% | EKVX NSCLC 92.8% | SN12C renal 101% | UO-31 renal 86.2% | TK-10 renal 117% | ACHN renal 104% | CAKI-1 renal 93.1% | A498 renal 90.6% | CCRF-CEM leukemia 96.2%

CC1=NOC(=O)/C1=C\c1ccc(O)cc1
inactive: SK-MEL-2 melanoma 113% | EKVX NSCLC 104% | SN12C renal 101% | UO-31 renal 85.7% | TK-10 renal 102% | ACHN renal 101% | CAKI-1 renal 95.4% | A498 renal 86.7% | CCRF-CEM leukemia 94.1%

COc1ccc(S(=O)(=O)NCCNc2nccc(-c3c(-c4cccc(F)c4)nc4sccn34)n2)cc1
inactive: SK-MEL-2 melanoma 58.1% | EKVX NSCLC 39.7% | SN12C renal 30.7% | UO-31 renal 20.3% | TK-10 renal 55.8% | ACHN renal 15.8% | CAKI-1 renal 28.2% | A498 renal 43.1% | CCRF-CEM leukemia 32.3%

O=C(CC(SCc1ccccc1)c1ccccc1)c1ccccc1 (configuration not stated)
inactive: SK-MEL-2 melanoma 120% | EKVX NSCLC 82.4% | SN12C renal 98.8% | UO-31 renal 84.7% | TK-10 renal 87.3% | ACHN renal 99.6% | CAKI-1 renal 95.8% | A498 renal 81.8% | CCRF-CEM leukemia 95.9%

Cc1cc(C)c(-c2c(C)cc(C)cc2CBr)c(CBr)c1
inactive: SK-MEL-2 melanoma 94.5% | EKVX NSCLC 102% | SN12C renal 80.3% | UO-31 renal 75.9% | TK-10 renal 103% | ACHN renal 75% | CAKI-1 renal 87.6% | A498 renal 73.1% | CCRF-CEM leukemia 42%

C[C@]12CC[C@@H]3c4cc(OC(F)F)c(O)cc4CC[C@H]3[C@@H]1CC[C@@H]2OS(N)(=O)=O
active: A498 renal -7.08%
inactive: SK-MEL-2 melanoma 42.1% | EKVX NSCLC 24.6% | SN12C renal 44.2% | UO-31 renal 38.2% | TK-10 renal 93.2% | ACHN renal 50.7% | CAKI-1 renal 34.5% | CCRF-CEM leukemia 16.6%

COc1ccc(N2CCN(c3nc(-c4cc(OC)c(OC)c(OC)c4)nc4ccccc34)CC2)cc1
inactive: SK-MEL-2 melanoma 93.6% | EKVX NSCLC 85% | SN12C renal 90.1% | UO-31 renal 69.9% | TK-10 renal 113% | ACHN renal 90.6% | CAKI-1 renal 84.1% | A498 renal 79.5% | CCRF-CEM leukemia 91.3%

CC1OC(O[C@H]2/C=C/C=C/C=C/C=C/C=C/C=C/C=C/[C@H](C)[C@@H](O)[C@@H](C)[C@H](C)OC(=O)CC(O)CC(O)CCC(O)C(O)CC(O)C[C@]3(O)C[C@H](O)C(C(=O)O)C(C2)O3)C(O)[C@H](N)C1O (some centres not stated)
inactive: SK-MEL-2 melanoma 57.6% | CAKI-1 renal 36.1% | CCRF-CEM leukemia 36.8%
active: EKVX NSCLC -14.3% | SN12C renal -84.1% | UO-31 renal -94.3% | TK-10 renal -40.7% | ACHN renal -80.3% | A498 renal 9.81%

COc1ccc(-c2ccc3c(c2)sc2nc(-c4ccc(F)cc4)cn23)cc1
inactive: SK-MEL-2 melanoma 73.4% | EKVX NSCLC 82.6% | SN12C renal 87.9% | UO-31 renal 81% | TK-10 renal 75.6% | ACHN renal 92.9% | CAKI-1 renal 100% | A498 renal 76.8% | CCRF-CEM leukemia 98.8%

CCN1CCN(c2cc(C)nc(NCc3cc(Nc4ccnc5cc(Cl)ccc45)ccc3F)n2)CC1
inactive: SK-MEL-2 melanoma 104% | EKVX NSCLC 59.6% | SN12C renal 64.3% | UO-31 renal 69.1% | TK-10 renal 99.8% | ACHN renal 34.9% | CAKI-1 renal 87.8% | A498 renal 36.2% | CCRF-CEM leukemia 16.6%

Cc1ccc(/C=C2\C(=O)N(C)c3ccc(S(=O)(=O)Nc4ccc(C(C)(C)C)cc4)cc32)s1
inactive: SK-MEL-2 melanoma 90.3% | EKVX NSCLC 54.3% | SN12C renal 36.7% | UO-31 renal 56.9% | TK-10 renal 70.2% | ACHN renal 59.8% | CAKI-1 renal 55.2% | A498 renal 75.9% | CCRF-CEM leukemia 65.6%

S=C(c1ccc2c(c1)OCO2)N1CCN(c2ccccc2Cl)CC1
inactive: SK-MEL-2 melanoma 97.3% | EKVX NSCLC 124% | SN12C renal 110% | UO-31 renal 79.4% | TK-10 renal 105% | ACHN renal 99% | CAKI-1 renal 83.8% | A498 renal 97% | CCRF-CEM leukemia 96.1%

CCC1(C2CCCC2)NC(=O)NC1=O (configuration not stated)
inactive: SK-MEL-2 melanoma 102% | EKVX NSCLC 105% | SN12C renal 99% | UO-31 renal 87.4% | TK-10 renal 113% | ACHN renal 93.8% | CAKI-1 renal 100% | A498 renal 100% | CCRF-CEM leukemia 87.8%

COC(=O)[C@]12CC[C@@H](C)[C@H](C)[C@@H]1C1=CC[C@@H]3[C@@]4(C)C(C=O)=C[C@@](C)(COC(C)=O)[C@@H]4C(=O)C[C@@]3(C)[C@]1(C)CC2
inactive: SK-MEL-2 melanoma 43% | EKVX NSCLC 36.1% | SN12C renal 43.6% | UO-31 renal 34.1% | TK-10 renal 36.8% | ACHN renal 23.5% | CAKI-1 renal 44.6% | A498 renal 60.5% | CCRF-CEM leukemia 43.9%

Cc1cc(NCc2cc(Nc3ccnc4cc(Cl)ccc34)ccc2F)nc(N2CCOCC2)n1
inactive: SK-MEL-2 melanoma 84.6% | EKVX NSCLC 54.3% | SN12C renal 31.4% | CAKI-1 renal 60.3% | A498 renal 51.7%
active: UO-31 renal -47.8% | TK-10 renal -10.4% | ACHN renal -79.5% | CCRF-CEM leukemia 1.04%

O=C(NCCCNc1cc(-c2cn(-c3ccccc3)nc2-c2cccc(O)c2)ccn1)c1cccc(O)c1
inactive: SK-MEL-2 melanoma 83.5% | EKVX NSCLC 71.4% | SN12C renal 76.6% | UO-31 renal 85.8% | TK-10 renal 115% | ACHN renal 89.4% | CAKI-1 renal 98.4% | A498 renal 102% | CCRF-CEM leukemia 40.5%

Cc1ccc(C(=O)CSc2nc(-c3ccc(Br)cc3)c(C#N)c(=O)[nH]2)cc1
inactive: SK-MEL-2 melanoma 106% | EKVX NSCLC 106% | SN12C renal 99.5% | UO-31 renal 88.5% | TK-10 renal 103% | ACHN renal 110% | CAKI-1 renal 87.2% | A498 renal 65.1% | CCRF-CEM leukemia 105%

CNC(=O)c1cc(Oc2ccc3nc(Nc4ccc(Cl)c(C(F)(F)F)c4)ccc3c2)ccn1
inactive: SK-MEL-2 melanoma 75.9% | EKVX NSCLC 62.6% | SN12C renal 71.1% | UO-31 renal 57.8% | TK-10 renal 54.5% | ACHN renal 49.4% | CAKI-1 renal 92.7% | A498 renal 61.8% | CCRF-CEM leukemia 42.2%

O=S(=O)(Nc1cccc(Cl)c1)c1ccc(-c2cnc(C3CC3)o2)cc1
active: A498 renal -3.4%
inactive: SK-MEL-2 melanoma 58.8% | EKVX NSCLC 35.1% | SN12C renal 39.7% | UO-31 renal 35.5% | TK-10 renal 45.9% | ACHN renal 37.1% | CAKI-1 renal 29.8% | CCRF-CEM leukemia 12.8%
